Laboratory results published in PubChem BioAssay AID893 (National Center for Advancing Translational Sciences (NCATS), 2007).
About 5,700 (7.6%) of roughly 75,000 compounds were called active. A call without a number means that no potency is given here. Inconclusive results (about 7%) are left out. This excerpt belongs to a sample that is enriched for actives. Unmarked numbers belong to inactive results. The call rests on the fitted dose curve; in most records, active means well fitted inhibition curve with a large enough effect; inconclusive means small, poorly fitted or top-dose-only effect; inactive means no such curve, though single readings can be large or run the other way.

Molecular target: 3-hydroxyacyl-CoA dehydrogenase type-2 (Homo sapiens) (UniProt Q99714)
Experiment: qHTS Assay for Inhibitors of HSD17B4, hydroxysteroid (17-beta) dehydrogenase 4;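 further: the protocol describes HADH2 (HSD17B10) and not the HSD17B4 of the title; nearly all actives have a fitted effect of over 70% in size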
Details: recombinant HSD17B10, NADH fluorescence kinetic; series mostly up to 57.1 µM
Excerpt: Assay Overview: NIH Molecular Libraries Screening Centers Network [MLSCN] NIH Chemical Genomics Center [NCGC] Structural Genomics Consortium [SGC] Grant number: None HADH2: Hydroxyacyl-Coenzyme A dehydrogenase, type II, was supplied by researchers at the Structural Genomics Consortium, Oxford University lab (PI Udo Oppermann). The mitochondrial enzyme 17-hydroxysteroid dehydrogenase type 10 (HSD17-10) previously classified as type II hydroxyacyl-CoA dehydrogenase (HADH2) catalyzes the NAD+ dependent oxidation of a variety of substrates including acyl-CoAs, androgens and neurosteroids as well as bile acids(Shafqat N, Marschall HU, Filling C, et al. Biochemical Journal. 2003;376(Pt 1):49-60). […] The enzyme was produced by E.coli fermentation as His-tagged recombinant for the purpose of X-ray structure determination, and had been mass-spectrometry characterized. Inhibition of HADH2 activity was screened by utilizing beta-hydroxybutyryl coenzyme A as an electron donor and NAD+ as an electron acceptor/cofactor. An increase in the fluorescence intensity due to conversion of NAD+ to NADH was used to measure the enzyme activity.
Assay Protocol: Buffer: 100 mM Tris-HCl pH 9.0, containing 0.01 % Tween-20. Reagents/Controls: Buffer in columns 3 and 4 as negative control (no enzyme). Substrate/cofactor solution: 1 mM NAD+ and 90 uM beta-hydroxybutyryl coenzyme A (Sigma-Aldrich, St. Louis, MO) final concentrations dispensed throughout the plate. Enzyme: 20 nM HADH2 final concentration in columns 1, 2, 5-48. Column 1 is neutral (100% activity). Column 2 contained titration of apomorphine (Sigma-Aldrich, A 4393, PubChem CID 2215, top concentration 500 uM, then 1:2 dilution in duplicate) Assay Steps: Three uL of enzyme were dispensed to 1536-well Greiner black solid bottom plates. Compounds and controls (23 nL) were transferred via Kalypsys PinTool. The plates were incubated for 15 min at room temperature, and then 1 uL of substrate/cofactor solution was added to start the reaction. The plates were immediately transferred to and read every 30 seconds for 4 min on ViewLux High-throughput CCD imager (Perkin-Elmer) using 360 nm excitation and 450 nm emission fluorescence protocol. The fluorescence intensity difference between the last and the first time points was used to compute reaction progress.
Potency means the concentration at half of the fitted maximal effect.

| SMILES | Potency | activity change, negative = inhibition |
| --- | --- | --- |
| COC1CC(OC2CC[C@@]3(C=O)C4CC[C@]5(C)C(C6=CC(=O)OC6)CC[C@@]5(O)C4CC[C@]3(O)C2)OC(C)C1O (some centres undefined) | inactive | – |
| c1ccc(CCCCN2CCC(c3ccccc3)CC2)cc1 | inactive | – |
| CCCCN1C2CCC1CC(OC(c1ccc(F)cc1)c1ccc(F)cc1)C2 (centres undefined) | inactive | – |
| COc1cc(C[C@H](C)N)c(OC)cc1I | inactive | – |
| CN(C)C1C(=O)C(C(N)=O)=C(O)[C@@]2(O)C(=O)C3=C(O)c4c(O)cccc4[C@@](C)(O)C3C[C@@H]12 (some centres undefined) | inactive | – |
| ClC(Cl)=C(Cl)C(Cl)=C(Cl)Cl | inactive | – |
| CS(=N)(=O)CC[C@H](N)P(=O)(O)O (some centres undefined) | – | -1.1% [at 11.4 µM] |
| Cc1cccc([C@H](C)c2cnc[nH]2)c1C | inactive | – |
| c1ccc(CN2CC[C@@]3(CCCNC3)C2)cc1 | inactive | – |
| CCN(CC)CCOC(=O)c1cc2cc(COC)ccc2o1 | 25.1 µM (active) | – |
| COc1cc2c(cc1OC)[C@@H]1C(=O)c3ccc(O)c(CC=C(C)C)c3OC1CO2 (some centres undefined) | inactive | – |
| CC[C@@](O)(C(=O)O)c1cc2n(c(=O)c1CO)Cc1cc3ccccc3nc1-2 | 3.16 µM (active) | – |
| CN1[C@@H]2CC[C@H]1CC(NC(=O)c1nn(C)c3ccccc13)C2 (some centres undefined) | 20 µM (active) | – |
| CC(=O)OC1C2CCC3C1(CC(O)[C@@]1(O)[C@@H](CC(O)C1(C)C)[C@]3(C)O)C[C@@]2(C)O (some centres undefined) | inactive | – |
| c1ccc(N2CC[C@@]3(CCCNC3)C2)nc1 | 31.6 µM (active) | – |
| N[C@H](Cc1o[nH]c(=O)c1Cl)C(=O)O | inactive | – |
| N#CCCCl | inactive | – |
| CC(C)(C)[C@]1(O)C[C@@H]2OC(=O)C[C@@]23C(=O)O[C@@H]2OC(=O)[C@H](O)[C@]213 | inactive | – |
| C[C@H](CCC(=O)O)[C@H]1CC[C@@H]2[C@H]3CC[C@H]4C[C@H](O)CC[C@@]4(C)[C@@H]3CC[C@@]21C | – | -3.04% [at 11.4 µM] |
| CN1C2CC3CC1C(O3)C2O (centres undefined) | inactive | – |
| Fc1ccc(C(OCCN2CCN(C/C=C\c3ccccc3)CC2)c2ccc(F)cc2)cc1 | inactive | – |
| CC(C)CC(C)Nc1ccc(Nc2ccccc2)cc1 (centres undefined) | inactive | – |
| N#Cc1c(Cl)c(Cl)c(Cl)c(C#N)c1Cl | inactive | – |
| CC1=CC(=O)C2=C(C)C[C@H](O)[C@H]3[C@H](C)C(=O)O[C@@H]3C12 (some centres undefined) | inactive | – |
| CC(C)(C)C(O)(CCc1ccc(Cl)cc1)Cn1cncn1 (centres undefined) | inactive | – |
| CCOC(=O)c1c(N)n(Cc2ccccc2)c2nc3ccccc3nc12 | 15.8 µM (active) | – |
| CCN1C[C@@]2(COC)CC[C@H](OC)[C@]34[C@@H]1[C@]1(OCO[C@@]15C[C@@H](OC)C1C[C@H]3[C@H]5[C@@H]1OC)[C@H](O)[C@@H]24 | inactive | – |

| SMILES | Potency | activity change, negative = inhibition |
| --- | --- | --- |
| O=C1C2(Cl)C3(Cl)C4(Cl)C(Cl)(Cl)C5(Cl)C3(Cl)C1(Cl)C5(Cl)C24Cl (centres undefined) | inactive | – |
| NC(=O)c1ccc(OC[C@H](O)CN2CC=C(c3ccc(F)cc3)CC2)cc1 | inactive | – |
| NCC[Se][Se]CCN | 0.794 µM (active) | – |
| Clc1ccccc1 | inactive | – |
| O=C(c1cc(-c2ccncc2)nc2ccccc12)N1CCC2(CC1)OCCO2 | inactive | – |
| COc1ccc(C2Oc3c(I)c(OC)cc(OC)c3CC2O)cc1OC (centres undefined) | inactive | – |
| CC[C@@H]1CN2CC[C@@H]1C[C@H]2[C@H](O)c1ccnc2ccc(OC)cc12 | 25.1 µM (active) | – |
| c1csc(CN2CCCC3(CCNCC3)C2)n1 | inactive | – |
| C[C@@]12CCC3C(CC[C@@H]4CC(O)CC[C@@]34C)C1CCC2O (some centres undefined) | inactive | – |
| N[C@H](C(=O)O)c1cc(=O)[nH]o1 | inactive | – |
| CCCCC#N | inactive | – |
| Cc1ccc(S(=O)(=O)O[C@H]2CN3CCC2CC3)cc1 | – | 7.71% [at 11.4 µM] |
| O=C(NCC(c1cccnc1)N1CCN(c2ccccc2)CC1)Oc1ccccc1 (centres undefined) | inactive | – |
| CNC(C)[C@@H](O)c1ccccc1 (some centres undefined) | inactive | – |
| CCN1C[C@]2(COC)C(O)C[C@H](OC)[C@@]34C5C[C@]6(O)C(OC)C(O)[C@](OC(C)=O)(C5C6OC(=O)c5ccccc5)C(C(OC)C23)C14 (some centres undefined) | inactive | – |
| CC(C)(c1ccc(OC[C@@H]2CO2)cc1)c1ccc(OC[C@H]2CO2)cc1 | inactive | – |
| CCC(C)C(=O)O[C@@H]1C[C@@]2(C)C(c3ccoc3)OC(=O)CC23OC2(C)O[C@@]14[C@@]1(C)C(CC(=O)OC)C5(C)CC1(O)C(O)(C5OC(=O)C1(C)OC1C)C(OC(C)=O)[C@@]34O2 (some centres undefined) | inactive | – |
| C[C@H]1CC[C@@]2(NC1)O[C@@H]1C[C@H]3[C@@H]4CC=C5C[C@@H](O)CC[C@]5(C)[C@@H]4CC[C@]3(C)[C@@H]1[C@@H]2C | inactive | – |
| C=CCSSCC=C | inactive | – |
| Cc1cccc(-n2c(C)nc3cc(C(=O)N4CCC5(CC4)OCCO5)ccc32)c1 | inactive | – |
| Cc1cccc2c3c(ccc12)C1=C(C(=O)C3=O)C(C)CO1 (centres undefined) | 20 µM (active) | – |
| CCOC(=O)c1c(-c2ccccc2)oc2ccc(OC(=O)N(C)C)cc12 | 31.6 µM (active) | – |
| CC(C)(Cc1c[nH]c2ccc(Cl)cc12)NCCOc1ccccc1OCC1CC1 | inactive | – |
| O=C(c1cc2nc(-c3ccccc3)cc(-c3ccccc3)n2n1)N1CCC2(CC1)OCCO2 | 31.6 µM (active) | – |
| C[C@@]12CC[C@H](O)C[C@@H]1CC[C@@H]1[C@@H]2CC[C@@]2(C)[C@@H](C3=CC(=O)OC3)[C@H](O)C[C@]12O | – | 5.61% [at 11.4 µM] |
| CCNC[C@H](O)c1cccc(O)c1 | inactive | – |
| CC(=O)c1c(O)c(C)c(O)c(Cc2c(O)c3c(c(C(=O)/C=C\c4ccccc4)c2O)OC(C)(C)C=C3)c1O | 31.6 µM (active) | – |
